# Measured values reported in publication PMC11062922 (Nature Chemical Biology, 2023).
# Experiments:
# Parameters in all cases: species or system human, MV4-11 + K-562 + COLO205 + SK-N-BE2 + OVCAR-8
# ACOX3 = conditions: read-out: apparent Kd; compound concentrations: 100 nM and 1000 nM (sheet 'Samples'), CATDS: 4.2441767473343E-3; n = 1
# CDK1 = conditions: read-out: apparent Kd; compound concentrations: 100 nM and 1000 nM (sheet 'Samples'), CATDS: 4.2052312432732299E-3; n = 1
# FN3K = conditions: read-out: apparent Kd; compound concentrations: 100 nM and 1000 nM (sheet 'Samples'), CATDS: 4.2262124169733604E-3; n = 1
# GRAMD1A = conditions: read-out: apparent Kd; compound concentrations: 100 nM and 1000 nM (sheet 'Samples'), CATDS: 3.9512769472384501E-3; n = 1
# MAP3K3 = conditions: read-out: apparent Kd; compound concentrations: 100 nM and 1000 nM (sheet 'Samples'), CATDS: 4.1000911479265297E-3; n = 1
# MAPK3 = conditions: read-out: apparent Kd; compound concentrations: 100 nM and 1000 nM (sheet 'Samples'), CATDS: 4.9102061744830498E-3; n = 1
# PKMYT1 = conditions: read-out: apparent Kd; compound concentrations: 100 nM and 1000 nM (sheet 'Samples'), CATDS: 4.7786675943352697E-3; n = 1
# SLC25A5 = conditions: read-out: apparent Kd; compound concentrations: 100 nM and 1000 nM (sheet 'Samples'), CATDS: 3.4931763386449499E-3; n = 1
# TAOK2 = conditions: read-out: apparent Kd; compound concentrations: 100 nM and 1000 nM (sheet 'Samples'), CATDS: 4.3468745935786399E-3; n = 1
# PSMC4 = conditions: read-out: apparent Kd; compound concentrations: 100 nM and 1000 nM (sheet 'Samples'), CATDS: 0.17422831247088; n = 1
# PGK1 = conditions: read-out: apparent Kd; compound concentrations: 100 nM and 1000 nM (sheet 'Samples'), CATDS: 0.13034020177251299; n = 1
# DAPK3 = conditions: read-out: apparent Kd; compound concentrations: 100 nM and 1000 nM (sheet 'Samples'), CATDS: 6.6145961365307402E-3; n = 1
# AMPK-alpha1 = conditions: compound concentrations: 100 nM and 1000 nM (sheet 'Samples')
# CLK1 = conditions: compound concentrations: 100 nM and 1000 nM (sheet 'Samples')
# DYRK1A = conditions: compound concentrations: 100 nM and 1000 nM (sheet 'Samples')
# MLK3 = conditions: compound concentrations: 100 nM and 1000 nM (sheet 'Samples')
# NEK3 = conditions: compound concentrations: 100 nM and 1000 nM (sheet 'Samples')
# NEK9 = conditions: compound concentrations: 100 nM and 1000 nM (sheet 'Samples')
# SRC = conditions: compound concentrations: 100 nM and 1000 nM (sheet 'Samples')
# STK16 = conditions: compound concentrations: 100 nM and 1000 nM (sheet 'Samples')
# 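For Kinobeads Data in this document: kinobeads ε competition pulldown from cell lysate, compound preincubated 45 min at 4 °C, bound kinases quantified by LC–MS/MS relative to DMSO control.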
compound,measurement,setting,value
Cn1ncc2c(N)ncnc21 [SKF-18267],potency estimated from few doses,ACOX3,1160 nM
same,potency estimated from few doses,CDK1,1180 nM
same,potency estimated from few doses,FN3K,1170 nM
same,potency estimated from few doses,GRAMD1A,1380 nM
same,potency estimated from few doses,MAP3K3,1260 nM
same,potency estimated from few doses,MAPK3,844 nM
same,potency estimated from few doses,PKMYT1,892 nM
same,potency estimated from few doses,SLC25A5,1950 nM
same,potency estimated from few doses,TAOK2,1100 nM
O=C1NC(=O)/C(=C/c2ccc3ncccc3c2)S1 [RO4603632-000],potency estimated from few doses,PSMC4,1730 nM
COc1cccc2c(-c3ccncc3)c(-c3ccc(F)cc3)nn12 [GW468513X],potency estimated from few doses,PGK1,62.3 nM
O=C1N=C(NCCc2ccc(Cl)cc2)S/C1=C\c1ccc2ncccc2c1 [RO4498479-000],potency estimated from few doses,DAPK3,2110 nM
COc1cc(Nc2ncc3c(C)nc(-c4cc5ccccc5[nH]4)n3n2)cc(OC)c1OC [GW869516X],Kinobeads Data,AMPK-alpha1,no target
same,Kinobeads Data,CLK1,no target
same,Kinobeads Data,DYRK1A,no target
same,Kinobeads Data,MLK3,no target
same,Kinobeads Data,NEK3,no target
same,Kinobeads Data,NEK9,no target
same,Kinobeads Data,SRC,no target
same,Kinobeads Data,STK16,no target
